Assay results published in PubChem BioAssay.
“And” between values parts separate entries of the source, which are not always exact repeats. Equal values may be shown once. Where a structure was tested more than once in an assay, its records may differ in their call. The source made the active and inactive calls.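 Rule for the calls, unless noted: active = thallium flux through the channel raised or lowered by more than 3 SD from vehicle-only wells, actives on both sides; inactive = the rest.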

Experiments:
[1] = system: Hepatitis C virus NS3 helicase; assay: blockers of NS3h binding to DNA – biochemical, fluorescence polarization, NIH Clinical Collection, primary screen (AID 743270; call rule not given here); conditions: NS3 helicase binding to Cy5-dT15 DNA, stronger effect = higher value, concentration not given here
[2] = biological target: Single-stranded DNA-binding protein (Escherichia coli (strain K12)) (UniProt P0AGE0); assay: SSB-ssDNA binding inhibitors – biochemical, fluorescence polarization, NIH Clinical Collection, counter-screen for HCV NS3 helicase inhibitor project (AID 743271; in the data active = inhibition above about 28%); conditions: E. coli SSB-DNA binding, stronger effect = higher value, concentration not given here
[3] = compounds distorting NS3 helicase fluorescence signal – biochemical, NIH Clinical Collection, artefact control for HCV NS3 helicase inhibitor project (AID 743272; call rule not given here;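 note: HCV NS3 helicase with a Cy5 labelled single stranded DNA probe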); conditions: fluorescence interference counterscreen, HCV NS3 helicase assay; stronger effect = lower value
[4] = Wnt pathway potentiators raising nuclear beta-catenin – imaging, WNT3A-conditioned medium, mouse C2C12, NPC library, primary screen (AID 1117326; in the data active = nuclear beta-catenin stimulation mostly above about 4.2%, no sharp cut-off; inactive = mostly below about 10%); conditions: stronger effect = higher value
[5] = stimulators of insulin release from INS-1E, primary screen, cell-based, 5 mM glucose, NPC library (AID 1117329;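 active = compound raises insulin release from rat beta cells at 5 mM glucose, no numeric limit stated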); conditions: rat INS-1E insulin secretion, at 10 µM, stronger effect = higher value
[6] = growth inhibition of GSK3B-pretreated HCT116 cells – cell-based, CellTiter-Glo, 0.2 to 20 µM (AID 1117336;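 active = compounds lowering colon cancer cell viability after pretreatment blocking the GSK3B kinase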); conditions: HCT116 viability after GSK3B inhibitor, at 20 µM, stronger effect = higher value
[7] = inhibition of endothelial tube formation, primary screen, imaging, VEGF stimulated, CD31 staining, tube area, NPC library (AID 1117340;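 active = compound that reduces growth-factor-driven endothelial tube area in a mixed cell culture, no cutoff stated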); conditions: VEGF-stimulated ADSC/ECFC co-culture, at 10 µM, stronger effect = higher value
[8] = GLP1 release stimulators, primary, NCI-H716, NPC library (AID 1117341;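 active = compound raises GLP1 secretion from the human gut endocrine cells, with no numeric limit stated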); conditions: NCI-H716 cells, at 10 µM, stronger effect = higher value
[9] = HCT116 colon cancer cell growth inhibition, primary screen, CellTiter-Glo luminescence, NPC library (AID 1117342;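 active = compounds that lower survival of HCT116 colon cancer cells in the luminescence readout, no numeric limit stated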); conditions: at 20 µM (top of the series)
[10] = reduced SW480 viability measured with CellTiter-Glo, NPC library, primary (AID 1117343;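 active = compounds that lower viability of the colon cancer cells in the luminescence readout, with no numeric limit stated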); conditions: CellTiter-Glo luminescence; at 20 µM (top of the series)
[11] = NPC library primary testing for decreased DLD-1 cell viability via CellTiter-Glo (AID 1117346;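 active = compounds that lower survival of DLD-1 colon cancer cells in the luminescence readout, no cutoff given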); conditions: DLD-1 viability, CellTiter-Glo luminescence; at 20 µM (top of the series)
[12] = biological target: 6-phosphogluconate dehydrogenase, decarboxylating (Homo sapiens) (UniProt P52209); assay: inhibition of human phosphogluconate dehydrogenase – biochemical, recombinant enzyme, NADPH absorbance, primary screen (AID 1159550;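 active = at least 20% inhibition of 6-phosphogluconate dehydrogenase activity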); conditions: recombinant 6PGD, NADPH absorbance 341 nm; at 10 µM; stronger effect = higher value
[13] = EMT-state selective cytotoxicity in co-culture – imaging, PC-3E GFP, TEM4-18 mCherry, primary screen (AID 1345086;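 active = compounds killing one labelled cell type while sparing the other, by normalised counts and ratio limits, not self-fluorescent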;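 for all read-outs here: cells exposed to compound for 72 h before imaging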;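 for red/green cell ratio (normalised): normalised mesenchymal count divided by normalised epithelial count so high means epithelial killing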); conditions: PC-3E GFP / TEM4-18 mCherry co-culture, imaging cell counts, at 1 µM; for red/green cell ratio (normalised): actives lie on both sides, counts scaled to control wells, 1 = unselective
[14] = MELAS cybrid and Rieske KO viability enhancers – cell-based, MELAS cybrids, Rieske KO mouse fibroblasts, CellTiter-Glo, primary screen (AID 1508586;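 active = mean z-score across replicates of 1.96 or higher in either the MELAS or the Rieske mutant cell line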;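 note: z relative to plate mean and SD of compound and empty wells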); conditions: low glucose
[15] = biological target: NAD(+) hydrolase SARM1 (Homo sapiens) (UniProt Q6SZW1); assay: blocking NAD cleavage by SARM1 SAM-TIR – cell lysate, NAD-Glo luminescence (AID 1508614;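 active = compound whose remaining NAD level is above about 45 nM, limit read from the data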;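 note: higher remaining NAD means stronger inhibition of SARM1 NADase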); conditions: SAM-TIR HEK293T lysate NADase, at 1 µM, stronger effect = higher value
[16] = biological target: Mitogen-activated protein kinase 7 (Homo sapiens) (UniProt Q13164); assay: Gal4-ERK5 driven luciferase induction – cell-based, HTS, primary screen (AID 1508626;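 active = luciferase signal above three times the same-plate solvent-only control wells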;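 note: luciferase driven by Gal4-ERK5 fusion binding five Gal4 sites before minimal TATA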); conditions: HeLa Gal4-ERK5 transactivation, 18 h, at 5 µM, stronger effect = higher value
F380Y = assay: BK channel mutant inhibitors and activators – cell-based, U2OS BacMam, thallium flux, beta subunits, selectivity assay, profiling panel (AID 1259406); conditions: U2OS BacMam BK variants, at 30 µM;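 note: initial slope of Thallos dye fluorescence rise after thallium is added; log ratio against the mean of 0.3% DMSO vehicle wells on the same plate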
F380Y/beta2Delta = assay: as above; conditions: U2OS BacMam BK variants, at 30 µM
[17] = biological target: Calcium-activated potassium channel subunit alpha-1 (Homo sapiens) + Leucine-rich repeat-containing protein 26 (Homo sapiens) (UniProt Q12791+Q2I0M4); assay: as above; conditions: U2OS BacMam BK variants, F380Y/Slo1WT/gamma1, at 30 µM
[18] = viability loss with induced miR-34 in A549 – imaging, A549 dox-inducible miR-34, nuclei and caspase counts, primary screen (AID 1347080;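 active = compounds whose cell count with miR-34 switched on is under 0.7 times the count with it off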); conditions: A549 miR-34 inducible, Hoechst nuclei count, 48 h
[19] = measured here: epithelial PC-3E GFP cell survival
[20] = measured here: mesenchymal TEM4-18 mCherry cell survival
[21] = MELAS cybrid survival, CellTiter-Glo 48 h, stronger effect = higher value
[22] = Rieske KO mouse fibroblast survival, CellTiter-Glo 72 h
[23] = stronger effect = lower value, cell number ratio, induced over uninduced
[24] = measured here: relative caspase fold change +Dox/-Dox
[25] = measured here: total cells with miR-34 induction, stronger effect = lower value
[26] = measured here: total cells without miR-34 induction

Mitogen-activated protein kinase 7 (Homo sapiens), sequence (Q13164 whole entry, looked up, the tested form may be a part): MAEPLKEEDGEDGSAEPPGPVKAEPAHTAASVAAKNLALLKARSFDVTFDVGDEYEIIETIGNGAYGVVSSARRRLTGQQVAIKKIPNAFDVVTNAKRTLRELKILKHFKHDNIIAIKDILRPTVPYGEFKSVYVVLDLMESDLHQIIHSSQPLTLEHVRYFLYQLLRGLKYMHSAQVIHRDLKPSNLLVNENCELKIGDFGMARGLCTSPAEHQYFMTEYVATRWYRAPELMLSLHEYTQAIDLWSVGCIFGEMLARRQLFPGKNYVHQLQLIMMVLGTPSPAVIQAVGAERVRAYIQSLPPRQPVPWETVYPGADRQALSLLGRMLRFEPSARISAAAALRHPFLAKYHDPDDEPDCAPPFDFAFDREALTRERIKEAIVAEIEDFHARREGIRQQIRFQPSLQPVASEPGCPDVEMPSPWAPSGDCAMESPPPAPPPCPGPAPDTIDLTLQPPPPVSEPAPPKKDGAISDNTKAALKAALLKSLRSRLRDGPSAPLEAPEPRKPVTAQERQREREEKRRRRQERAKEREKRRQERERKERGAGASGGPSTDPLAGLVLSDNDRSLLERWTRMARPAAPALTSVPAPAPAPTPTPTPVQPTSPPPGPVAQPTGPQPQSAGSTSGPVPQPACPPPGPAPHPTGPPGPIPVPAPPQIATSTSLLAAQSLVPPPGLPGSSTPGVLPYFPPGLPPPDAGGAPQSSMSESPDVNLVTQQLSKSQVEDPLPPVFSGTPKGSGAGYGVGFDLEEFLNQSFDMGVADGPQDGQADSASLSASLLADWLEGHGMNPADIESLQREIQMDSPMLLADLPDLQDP
6-phosphogluconate dehydrogenase, decarboxylating (Homo sapiens), sequence (P52209 whole entry, looked up): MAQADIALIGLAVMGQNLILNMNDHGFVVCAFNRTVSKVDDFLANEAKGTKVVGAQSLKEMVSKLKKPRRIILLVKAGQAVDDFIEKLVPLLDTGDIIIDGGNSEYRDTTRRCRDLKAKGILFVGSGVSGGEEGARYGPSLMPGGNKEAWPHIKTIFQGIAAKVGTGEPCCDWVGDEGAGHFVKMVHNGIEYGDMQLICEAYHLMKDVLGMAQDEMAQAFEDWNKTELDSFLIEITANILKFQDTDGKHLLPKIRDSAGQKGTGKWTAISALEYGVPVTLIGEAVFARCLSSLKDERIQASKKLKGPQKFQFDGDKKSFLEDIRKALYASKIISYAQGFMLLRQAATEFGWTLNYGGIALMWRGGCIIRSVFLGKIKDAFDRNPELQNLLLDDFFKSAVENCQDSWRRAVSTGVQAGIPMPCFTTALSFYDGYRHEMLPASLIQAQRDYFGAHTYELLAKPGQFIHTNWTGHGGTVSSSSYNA
NAD(+) hydrolase SARM1 (Homo sapiens), sequence (Q6SZW1 whole entry, looked up, the tested form may be a part): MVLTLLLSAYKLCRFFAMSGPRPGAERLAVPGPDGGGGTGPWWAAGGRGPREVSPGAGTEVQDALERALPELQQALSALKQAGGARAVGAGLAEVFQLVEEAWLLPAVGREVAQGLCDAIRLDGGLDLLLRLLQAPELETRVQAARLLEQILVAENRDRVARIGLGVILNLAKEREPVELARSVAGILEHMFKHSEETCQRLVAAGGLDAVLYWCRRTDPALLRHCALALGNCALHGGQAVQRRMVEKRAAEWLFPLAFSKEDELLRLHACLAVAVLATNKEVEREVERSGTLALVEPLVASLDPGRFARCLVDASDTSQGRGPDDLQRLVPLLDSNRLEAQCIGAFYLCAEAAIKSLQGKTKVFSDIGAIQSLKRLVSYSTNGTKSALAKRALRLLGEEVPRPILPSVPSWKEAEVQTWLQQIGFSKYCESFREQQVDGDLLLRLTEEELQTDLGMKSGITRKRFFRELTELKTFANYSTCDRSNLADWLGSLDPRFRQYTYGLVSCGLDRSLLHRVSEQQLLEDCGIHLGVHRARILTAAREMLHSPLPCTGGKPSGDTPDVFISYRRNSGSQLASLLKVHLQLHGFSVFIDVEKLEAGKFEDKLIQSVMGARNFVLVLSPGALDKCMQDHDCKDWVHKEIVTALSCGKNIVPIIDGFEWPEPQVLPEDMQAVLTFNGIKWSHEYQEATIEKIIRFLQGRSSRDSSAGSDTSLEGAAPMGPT
Calcium-activated potassium channel subunit alpha-1 (Homo sapiens) + Leucine-rich repeat-containing protein 26 (Homo sapiens), sequence (Q2I0M4 whole entry, looked up, one chain of several): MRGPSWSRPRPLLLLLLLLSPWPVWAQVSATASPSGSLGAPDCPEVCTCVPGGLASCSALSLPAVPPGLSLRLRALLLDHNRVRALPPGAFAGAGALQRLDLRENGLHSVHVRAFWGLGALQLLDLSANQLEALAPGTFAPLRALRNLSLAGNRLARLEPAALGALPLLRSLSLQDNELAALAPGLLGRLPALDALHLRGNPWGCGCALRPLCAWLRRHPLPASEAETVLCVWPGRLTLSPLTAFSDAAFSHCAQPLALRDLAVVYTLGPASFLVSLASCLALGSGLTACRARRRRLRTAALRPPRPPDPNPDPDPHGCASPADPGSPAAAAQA

Cc1cccc(Nc2ccccc2C(=O)O)c1C
1.18: normalised cell number [13, 19]
inactive: inhibition [1] -5% | inhibition [2] 1.05% | fluorescence ratio [3] 0.91 | nuclear beta-catenin stimulation ([4]; at 10 µM) 0.8% | insulin secretion stimulation [5] -1.6% | viability decrease [6] -0.3% | tube area decrease [7] 18% | GLP1 secretion stimulation [8] -0.1% | inhibition of viability [9] -21% | viability decrease (inhibition) [10] 29.6% | viability decrease (inhibition) [11] 2.25% | inhibition [12] 17.3% | red/green cell ratio (normalised) [13] 0.92 | z-score [14, 21] -0.21 and 0.386 and -0.378 | remaining NAD [15] 10 nM | luciferase signal [16] 232 AU | log fold change Tl+ flux (F380Y) 0.0635
active: log fold change Tl+ flux (F380Y/beta2Delta) 0.111 | log fold change Tl+ flux [17] 0.101
0.4%: nuclear beta-catenin stimulation ([4]; stimulation, at 2 µM)
-0.308 and -0.333 and -1.12: z-score [14, 22]
1.08: normalised cell number [13, 20]

CC(C)Oc1ccc2c(=O)c(-c3ccccc3)coc2c1
-0.279 (inactive) and 1.99 (active): z-score [14, 21]
1.09 and 1.31: fold change [18, 24]
9370 and 9660: cell count [18, 26]
-1.4% and 0.1%: nuclear beta-catenin stimulation ([4]; stimulation, at 2 µM)
8700 and 8850: cell count [18, 25]
inactive: inhibition [1] 3.56% | inhibition [2] 5.29% | fluorescence ratio [3] 1.04 | nuclear beta-catenin stimulation ([4]; at 10 µM) 1.8% and 1% | insulin secretion stimulation [5] 1.75% and -0.3% | viability decrease [6] 45.8% and -14.2% | tube area decrease [7] -10.2% and -25.5% | GLP1 secretion stimulation [8] -2.3% and -2.1% | viability decrease (inhibition) [11] 38.2% and 30.5% | inhibition [12] 8.55% | fold change [18, 23] 0.928 and 0.917 | remaining NAD [15] 10 nM | luciferase signal [16] 56 AU | log fold change Tl+ flux (F380Y) -0.0497 | log fold change Tl+ flux (F380Y/beta2Delta) -0.052 | log fold change Tl+ flux [17] -0.0126
active: inhibition of viability [9] 75.7% and 54.6% | viability decrease (inhibition) [10] 58.3% and 71%
0.976 and 0.611: z-score [14, 22]

CC(=O)OCC[N+](C)(C)C
1.3: normalised cell number [13, 20]
inactive: inhibition [1] -0.45% | inhibition [2] 0.29% | fluorescence ratio [3] 1.01 | nuclear beta-catenin stimulation ([4]; at 10 µM) 0.6% | insulin secretion stimulation [5] 0.3% | viability decrease [6] -38.1% | tube area decrease [7] 19.9% | GLP1 secretion stimulation [8] -5.3% | inhibition of viability [9] 10.1% | viability decrease (inhibition) [10] 2.1% | viability decrease (inhibition) [11] -14.9% | inhibition [12] 14.7% | red/green cell ratio (normalised) [13] 1.07 | z-score [14, 21] -0.299 and 0.505 | remaining NAD [15] 10 nM | luciferase signal [16] 60 AU | log fold change Tl+ flux (F380Y) 0.0119 | log fold change Tl+ flux (F380Y/beta2Delta) -0.0134 | log fold change Tl+ flux [17] 0.00764
-0.06 and -0.687: z-score [14, 22]
1.22: normalised cell number [13, 19]
2.2%: nuclear beta-catenin stimulation ([4]; stimulation, at 2 µM)

COc1ccc([C@@H]2Sc3ccccc3N(CCN(C)C)C(=O)[C@@H]2OC(C)=O)cc1
-0.4%: nuclear beta-catenin stimulation ([4]; stimulation, at 2 µM)
-0.0359 and -0.282: z-score [14, 22]
inactive: inhibition [1] -3.18% | inhibition [2] -2.76% | fluorescence ratio [3] 0.98 | nuclear beta-catenin stimulation ([4]; at 10 µM) 0.5% | insulin secretion stimulation [5] 1.15% | viability decrease [6] 17% | tube area decrease [7] -3.8% | GLP1 secretion stimulation [8] 2.5% | inhibition of viability [9] 32.9% | viability decrease (inhibition) [10] 47.4% | viability decrease (inhibition) [11] 32.3% | inhibition [12] -12.8% | z-score [14, 21] 0.628 and 0.162 | remaining NAD [15] 10 nM | luciferase signal [16] 68 AU | log fold change Tl+ flux (F380Y) 0.0589 | log fold change Tl+ flux (F380Y/beta2Delta) -0.00376 | log fold change Tl+ flux [17] 0.0123

CN[C@@H]1[C@H](O)[C@H](NC)[C@H]2O[C@@]3(O)C(=O)C[C@@H](C)O[C@H]3O[C@@H]2[C@H]1O
inactive: inhibition [1] -5% | inhibition [2] -4.29% | fluorescence ratio [3] 1.01 | nuclear beta-catenin stimulation ([4]; at 10 µM) 0.2% | insulin secretion stimulation [5] -0.2% | viability decrease [6] 12.5% | tube area decrease [7] -8.4% | inhibition of viability [9] 6.2% | viability decrease (inhibition) [10] 12.1% | viability decrease (inhibition) [11] 3.7% | inhibition [12] -6.86% | red/green cell ratio (normalised) [13] 1.39 | z-score [14, 21] 0.0203 and 0.894 | remaining NAD [15] 10 nM | luciferase signal [16] 44 AU | log fold change Tl+ flux (F380Y) -0.0285 | log fold change Tl+ flux (F380Y/beta2Delta) -0.0192 | log fold change Tl+ flux [17] 0.021
3.5%: nuclear beta-catenin stimulation ([4]; stimulation, at 2 µM)
active: GLP1 secretion stimulation [8] 23.7%
0.94: normalised cell number [13, 19]
1.31: normalised cell number [13, 20]
0.169 and 0.769: z-score [14, 22]

CCCCCCCCCCC[C@@H](C[C@@H]1OC(=O)[C@H]1CCCCCC)OC(=O)[C@H](CC(C)C)NC=O
4.5%: nuclear beta-catenin stimulation ([4]; stimulation, at 2 µM)
active: tube area decrease [7] 102% | viability decrease (inhibition) [10] 107% | viability decrease (inhibition) [11] 79.1%
2.26: fold change [18, 24]
inactive: inhibition [1] -7.52% | inhibition [2] -0.1% | fluorescence ratio [3] 0.95 | nuclear beta-catenin stimulation ([4]; at 10 µM) 2.8% | insulin secretion stimulation [5] -1.7% | viability decrease [6] 42.4% | GLP1 secretion stimulation [8] 0.9% | inhibition of viability [9] 32.5% | inhibition [12] -8.26% | fold change [18, 23] 0.867 | remaining NAD [15] 10 nM | luciferase signal [16] 48 AU | log fold change Tl+ flux (F380Y) 0.0597 | log fold change Tl+ flux (F380Y/beta2Delta) 0.0435 | log fold change Tl+ flux [17] 0.0135
7850: cell count [18, 25]
9060: cell count [18, 26]

CC[C@H](C)C(=O)O[C@H]1C[C@H](O)C=C2C=C[C@H](C)[C@H](CC[C@@H](O)C[C@@H](O)CC(=O)O)[C@H]21
9020: cell count [18, 25]
0.983: fold change [18, 24]
-1.06: z-score [14, 22]
9270: cell count [18, 26]
inactive: inhibition [1] -3.56% | inhibition [2] -3.18% | fluorescence ratio [3] 1 | nuclear beta-catenin stimulation ([4]; at 10 µM) -0.7% | insulin secretion stimulation [5] 0.2% | viability decrease [6] -15.6% | tube area decrease [7] 22% | GLP1 secretion stimulation [8] -3.6% | inhibition of viability [9] 12.4% | viability decrease (inhibition) [10] 2.3% | viability decrease (inhibition) [11] 5.1% | inhibition [12] -4.46% | fold change [18, 23] 0.972 | z-score [14, 21] -0.583 | remaining NAD [15] 10 nM | luciferase signal [16] 36 AU | log fold change Tl+ flux (F380Y) -0.00852 | log fold change Tl+ flux (F380Y/beta2Delta) -0.0757 | log fold change Tl+ flux [17] 0.00396
-0.3%: nuclear beta-catenin stimulation ([4]; stimulation, at 2 µM)
